Compound activity from PubChem BioAssay.
Sampled rows, rich in hits. Any-hit rate of the full collection: about 21%.
NS1 function inh = inhibitors of influenza NS1 protein function; AID 2326; Potency, µM (highest dose often 46.1 µM), inactives show at the top dose activity, positive = more growth; actives 0.4% (n = 270,000); note: potency is the fitted concentration of half-maximal effect; actives are rising curves; nearly all actives have a fitted effect of over 50% in size
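S. cerevisiae expressing influenza A NS1, grown in glucose, washed, then diluted 1:100 into pH 6.0 -URA galactose medium with 23 nl compound. Growth recovery read as OD600; NS1-free strain serves as control.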
SARS PLpro yeast = blocks SARS-CoV papain-like protease in a yeast assay; actives 0.19% (n = 330,000); Potency, µM (highest dose often 32.9 µM), for the others: at the top dose activity, positive = growth rescue, most hits filed as activators; S. cerevisiae expressing SARS-CoV PLpro, growth rescue; note: potency is the fitted concentration of half-maximal effect; 0% is about no effect; nearly all actives have a fitted effect of over 55% in size
Pf growth 96h = P. falciparum growth inhibition at 96 hours; P. falciparum luciferase reporter growth, 96 h; Potency, µM (highest dose often 28.7 µM), for inactives: top-dose activity change, negative = inhibition, hits mostly inhibitors; actives 6.9% (n = 320,000); AID 504834; active = well fitted inhibition curve with a large enough effect; inconclusive = small, poorly fitted or top-dose-only effect, or another doubt; inactive = no such curve, though single readings can be large or run the other way; note: potency is the fitted concentration of half-maximal effect; % is set by controls: 0 for no effect and ±100 for the full control effect
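Two-generation exposure (96 h) targets delayed-death phenotype. Reporter parasites carrying integrated firefly luciferase, in red cells at 2% hematocrit and 0.05% parasitemia final, kept at 37 C, 5% CO2; luminescence loss indicates inhibition.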
Shiga inhibitor = inhibitors of Shiga toxin in Vero cells. inhibition, % at 38.7 µM. Vero cells, Shiga toxin protein synthesis inhibition reporter. actives 9.2% (n = 290,000); in the data active = inhibition mostly above about 28%, no sharp cut-off; inactive = mostly below about 43%; note: 0% is about no effect
CHX counter = counter-screen hit for Shiga toxin inhibitors, cycloheximide. cell reporter, cycloheximide protein synthesis inhibition counterscreen. actives 12% (n = 300,000). max response, %. AID 2314; in the data active = max response mostly above about 13%, no sharp cut-off; inactive = mostly below about 14%; note: read at 38.3 µM for the half of the compounds with a filed dose; 0% is about no effect
Pf growth 48h = inhibits P. falciparum growth in the first generation, 48 h; P. falciparum luciferase growth in erythrocytes, 48 h; actives 5.9% (n = 310,000); Potency, µM (top dose mostly 28.7 µM), without a hit: top-dose activity change, negative = inhibition, most hits filed as inhibitors; AID 504832; active = well fitted inhibition curve with a large enough effect; inconclusive = small, poorly fitted or top-dose-only effect, or another doubt; inactive = no such curve, though single readings can be large or run the other way; note: potency is the fitted concentration of half-maximal effect; % is set by controls: 0 for no effect and ±100 for the full control effect
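Read-out is firefly luciferase luminescence from an integrated reporter in P. falciparum, so falling signal marks reduced parasite growth. Infected erythrocytes were at 2% hematocrit and 0.1% parasitemia (final) in Albumax-supplemented RPMI 1640.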
* hit, by the source's call; [ ] = another dose, or the depositor's remark. Unless noted, calls come from the whole dose curve.

Screening Cc1ccc2sc3ccc(NC(=O)c4ccccc4Cl)cc3c(=O)c2c1 returned NS1 function inh -8%, SARS PLpro yeast -1%, Pf growth 96h inconclusive, Shiga inhibitor 43*, CHX counter 35* and Pf growth 48h inconclusive.
Cn1c(SCc2cccc([N+](=O)[O-])c2)nc2ccccc2c1=O was read as SARS PLpro yeast -22%, Pf growth 96h 10µM* and Pf growth 48h 5.2µM*.
`COc1ccc(N2CC(C(=O)Nc3nnc(SCc4cccnc4)s3)CC2=O)cc1` (stereo not given) gave NS1 function inh -1%, SARS PLpro yeast -7%, Pf growth 96h 13µM*, Shiga inhibitor 16, CHX counter 4 and Pf growth 48h inconclusive.
`O=C(N/N=C\c1ccc[nH]1)C1COc2ccccc2O1` (stereo not given) gave NS1 function inh -3%, SARS PLpro yeast 0%, Pf growth 96h -2%, Shiga inhibitor -5, CHX counter -3 and Pf growth 48h 4%.
Screening CCN(c1ccccc1C(=O)O)S(=O)(=O)c1cccc2nsnc12 returned NS1 function inh 5%, SARS PLpro yeast 0%, Pf growth 96h 5%, Shiga inhibitor -3, CHX counter -1 and Pf growth 48h 27%.
`COC(=O)c1ccccc1NC(=O)COC(=O)c1ccccc1N=Nc1ccc(N(C)C)cc1` gave NS1 function inh 4%, SARS PLpro yeast -1%, Pf growth 96h 9.3µM*, Shiga inhibitor 16, CHX counter 17 and Pf growth 48h inconclusive.
For Cc1ccc(OC(=O)c2ccc([N+](=O)[O-])cc2Cl)cn1 the results were NS1 function inh -1%, SARS PLpro yeast 2%, Pf growth 96h inconclusive, Shiga inhibitor 19, CHX counter 1 and Pf growth 48h 9%.
COc1cc(=O)[nH]c(SC(C)C(=O)Nc2cc(C)on2)n1 (stereo not given) was read as NS1 function inh 4%, SARS PLpro yeast -2%, Pf growth 96h 18%, Shiga inhibitor -19, CHX counter -4 and Pf growth 48h 17%.
`O=C(CSc1nnc(NC(=O)C2CC(=O)N(c3ccccc3)C2)s1)NC1CCCC1` (stereo not given) gave NS1 function inh -4%, SARS PLpro yeast -5%, Pf growth 96h 0%, Shiga inhibitor -11, CHX counter -5 and Pf growth 48h 4%.
Screening COc1ccccc1NC(=O)CSc1nnc(-c2ccoc2C)n1C returned NS1 function inh 1%, SARS PLpro yeast -2%, Pf growth 96h 0%, Shiga inhibitor -2, CHX counter -1 and Pf growth 48h 1%.
`CCc1ccc(NC(=O)c2ccccc2Br)cc1` gave SARS PLpro yeast -7%, Pf growth 96h inactive, Shiga inhibitor 61*, CHX counter 35* and Pf growth 48h inactive.
For CN(Cc1ccccc1)c1ccc2nnc(-c3ccccc3)n2n1 the results were NS1 function inh -3%, SARS PLpro yeast 9%, Pf growth 96h inconclusive, Shiga inhibitor -14, CHX counter -4 and Pf growth 48h 4.1µM*.
COc1ccc(OC)c(S(=O)(=O)n2ccnc2)c1 was read as NS1 function inh 2%.
Screening CCOC(=O)c1nn(-c2cc(C(=O)OC)cc(C(=O)OC)c2)cc1O returned NS1 function inh -11%, SARS PLpro yeast 1%, Pf growth 96h 2%, Shiga inhibitor -18, CHX counter -3 and Pf growth 48h 20%.
`NC(N)=NCC(O)CN(c1ccccc1)c1ccccc1` (stereo not given) gave NS1 function inh -3%, SARS PLpro yeast 0%, Pf growth 96h 1.5µM*, Shiga inhibitor -2, CHX counter -1 and Pf growth 48h 1.2µM*.
`CC(=O)Nc1sc2c(c1C#N)CCCCC2` gave NS1 function inh -11%, SARS PLpro yeast -4%, Shiga inhibitor 21, CHX counter 18* and Pf growth 48h inconclusive.
c1ccc(CCc2nn3c(-c4ccncc4)nnc3s2)cc1 was read as NS1 function inh -34%, SARS PLpro yeast -7%, Pf growth 96h -9%, Shiga inhibitor 18, CHX counter 6 and Pf growth 48h inconclusive.
CCOc1ccc(Nc2nc(N)nc(CN3CCN(c4ccccc4F)CC3)n2)cc1 was read as SARS PLpro yeast -1%, Pf growth 96h 6%, Shiga inhibitor -4, CHX counter -1 and Pf growth 48h inconclusive.
`CC1=NN(c2ccc(C)c(C)c2)C(=O)/C1=C\C=C\c1ccc([N+](=O)[O-])o1` gave SARS PLpro yeast -6%, Pf growth 96h inconclusive, Shiga inhibitor 88*, CHX counter 44* and Pf growth 48h 1%.
O=c1[nH]c2ccc(S(=O)(=O)N3CCCCC3)cc2o1 was read as NS1 function inh -10%, SARS PLpro yeast -5%, Pf growth 96h 10µM*, Shiga inhibitor -5, CHX counter -5 and Pf growth 48h 8%.
For O=C(COC(=O)/C=C/c1ccc([N+](=O)[O-])cc1)NC(c1ccccc1)c1ccccc1 the results were NS1 function inh 12%, SARS PLpro yeast 7%, Pf growth 96h 47%, Shiga inhibitor -9, CHX counter 1 and Pf growth 48h 7%.
`COCCCNC(=S)N1CCN(c2nc3ccccc3s2)CC1` gave NS1 function inh -12%, SARS PLpro yeast 0%, Pf growth 96h -2%, Shiga inhibitor 21, CHX counter 14* and Pf growth 48h -7%.
Screening COc1ccc(NC(=O)[C@H](C)NC(=O)C2CCN(S(=O)(=O)c3ccc(OC)cc3)CC2)cc1 returned NS1 function inh 0%, SARS PLpro yeast -1%, Pf growth 96h -15%, Shiga inhibitor -6, CHX counter -3 and Pf growth 48h -5%.
Screening CC(=O)c1cccc(OCC(O)CNCCc2ccc(Cl)cc2)c1 (stereo not given) returned NS1 function inh 0%, SARS PLpro yeast 0%, Pf growth 96h 15%, Shiga inhibitor 2, CHX counter -2 and Pf growth 48h -23%[0.00184 µM].
`COC(=O)C1(Cc2ccc(O)cc2)OC(=O)C(O)=C1c1ccc(O)cc1` (stereo not given) gave NS1 function inh 3%, SARS PLpro yeast 1%, Pf growth 96h -12%, Shiga inhibitor -10, CHX counter -6 and Pf growth 48h inconclusive.
For CCOc1ccc2oc(C(=O)OCC(=O)NCC3CCCO3)c(C)c2c1 (stereo not given) the results were SARS PLpro yeast -1%, Pf growth 96h 9% and Pf growth 48h 8%.
For CCOc1ccccc1NC(=O)COc1coc(CN2CCc3ccccc3C2)cc1=O the results were SARS PLpro yeast -1%, Pf growth 96h 13µM* and Pf growth 48h -15%.
Screening CSc1ccccc1NC(=O)N1CCCC(C(=O)c2ccc3c(c2)OCO3)C1 (stereo not given) returned NS1 function inh -5%, SARS PLpro yeast -1%, Pf growth 96h inconclusive, Shiga inhibitor -4, CHX counter -2 and Pf growth 48h -1%.
